The campaign covered roughly 5,500 compounds. About 2,000 (36%) were called active. About 18% were inconclusive and are not listed. Cut-off read from the data, not from the text of the source: active = normalized growth mostly below about 0.91 (no sharp cut-off); inconclusive = no clear call, values can overlap the other calls; inactive = mostly above about 0.92. This is one part of the list.
Experiment: chemical genetic growth profiling, strain panel (AID 1159580);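 note: tested at 20 µM; growth read once vehicle control cultures reached saturation at 30 °C; 1 = growth at the plate median or of vehicle wells; lower values mean less growth of the strain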
Details: growth OD
[1] = S. cerevisiae deletion strains, locus YAL013W, strain DEP1, stronger effect = lower value
[2] = S. cerevisiae deletion strains, locus YBR229C, strain ROT2, stronger effect = lower value
[3] = S. cerevisiae deletion strains, locus YDL101C, strain DUN1, stronger effect = lower value
[4] = S. cerevisiae deletion strains, locus YDL134C, strain PPH21, stronger effect = lower value
[5] = S. cerevisiae deletion strains, locus YDR150W, strain NUM1, stronger effect = lower value
[6] = S. cerevisiae deletion strains, locus YEL061C, strain CIN8, stronger effect = lower value
[7] = S. cerevisiae deletion strains, locus YGR078C, strain PAC10, stronger effect = lower value
[8] = S. cerevisiae deletion strains, locus YGR229C, strain SMI1, stronger effect = lower value
[9] = S. cerevisiae deletion strains, locus YHR030C, strain SLT2, stronger effect = lower value
[10] = S. cerevisiae deletion strains, locus YJR043C, strain POL32, stronger effect = lower value
[11] = S. cerevisiae deletion strains, locus YJR075W, strain HOC1, stronger effect = lower value
[12] = S. cerevisiae deletion strains, locus YKL190W, strain CNB1, stronger effect = lower value
[13] = S. cerevisiae deletion strains, locus YLR039C, strain RIC1, stronger effect = lower value
[14] = S. cerevisiae deletion strains, locus YLR262C, strain YPT6, stronger effect = lower value
[15] = S. cerevisiae deletion strains, locus YMR263W, strain SAP30, stronger effect = lower value
[16] = S. cerevisiae deletion strains, locus YNL153C, strain GIM3, stronger effect = lower value
[17] = S. cerevisiae deletion strains, locus YNL322C, strain KRE1, stronger effect = lower value
[18] = S. cerevisiae deletion strains, locus YOL006C, strain TOP1, stronger effect = lower value
[19] = S. cerevisiae deletion strains, locus YPL055C, strain LGE1, stronger effect = lower value
[20] = S. cerevisiae deletion strains, locus YPL241C, strain CIN2, stronger effect = lower value
[21] = S. cerevisiae strains, strain wild type, stronger effect = lower value

Measured: normalized growth

NC[C@@H]1CC[C@@H](N)[C@@H](O[C@H]2[C@H](O)[C@@H](O[C@H]3O[C@H](CO)[C@@H](O)[C@H](N)[C@H]3O)[C@H](N)C[C@@H]2N)O1
inactive: [1] 0.987 | S. cerevisiae deletion strains, locus YBR021W, strain FUR4, stronger effect = lower value 1.06 | [2] 0.959 | S. cerevisiae deletion strains, locus YCL029C, strain bik1, stronger effect = lower value 0.985 | S. cerevisiae deletion strains, locus YDL035C, strain GPR1, stronger effect = lower value 0.995 | S. cerevisiae deletion strains, locus YDL074C, strain BRE1, stronger effect = lower value 0.983 | [3] 0.952 | [4] 0.993 | S. cerevisiae deletion strains, locus YDL185W, strain tfp1, stronger effect = lower value 0.984 | S. cerevisiae deletion strains, locus YDL192W, strain arf1, stronger effect = lower value 0.993 | S. cerevisiae deletion strains, locus YDR101C, strain arx1, stronger effect = lower value 1 | [5] 0.986 | S. cerevisiae deletion strains, locus YDR162C, strain NBP2, stronger effect = lower value 0.967 | S. cerevisiae deletion strains, locus YDR318W, strain mcm21, stronger effect = lower value 1.01 | S. cerevisiae deletion strains, locus YDR388W, stronger effect = lower value 1 | S. cerevisiae deletion strains, locus YDR502C, strain sam2, stronger effect = lower value 1 | [6] 0.987 | S. cerevisiae deletion strains, locus YER110C, stronger effect = lower value 0.996 | S. cerevisiae deletion strains, locus YER155C, strain BEM2, stronger effect = lower value 1 | S. cerevisiae deletion strains, locus YER167W, strain BCK2, stronger effect = lower value 0.98 | S. cerevisiae deletion strains, locus YGL078C, strain dbp3, stronger effect = lower value 0.994 | S. cerevisiae deletion strains, locus YGL086W, strain mad1, stronger effect = lower value 0.995 | S. cerevisiae deletion strains, locus YGL248W, strain PDE1, stronger effect = lower value 0.978 | [7] 0.986 | S. cerevisiae deletion strains, locus YGR135W, strain pre9, stronger effect = lower value 0.982 | [8] 1.01 | S. cerevisiae deletion strains, locus YGR252W, strain gcn5, stronger effect = lower value 1.02 | [9] 0.995 | S. cerevisiae deletion strains, locus YHR079C, strain IRE1 (second series), stronger effect = lower value 1 | S. cerevisiae deletion strains, locus YHR094C, strain hxt1, stronger effect = lower value 1 | S. cerevisiae deletion strains, locus YHR129C, strain ARP1, stronger effect = lower value 0.992 | S. cerevisiae deletion strains, locus YHR200W, strain rpn10, stronger effect = lower value 0.988 | S. cerevisiae deletion strains, locus YIL066C, strain RNR3, stronger effect = lower value 0.995 | S. cerevisiae deletion strains, locus YIL073C, strain SPO22, stronger effect = lower value 0.971 | S. cerevisiae deletion strains, locus YIL125W, strain kgd1, stronger effect = lower value 0.993 | S. cerevisiae deletion strains, locus YIR030C, strain dcg1, stronger effect = lower value 0.985 | S. cerevisiae deletion strains, locus YJL095W, strain BCK1, stronger effect = lower value 0.984 | S. cerevisiae deletion strains, locus YJL134W, strain LCB3, stronger effect = lower value 0.978 | S. cerevisiae deletion strains, locus YJL168C, strain set2, stronger effect = lower value 0.995 | S. cerevisiae deletion strains, locus YJL187C, strain SWE1 (second series), stronger effect = lower value 0.977 | [10] 1.01 | [11] 0.996 | S. cerevisiae deletion strains, locus YKL009W, strain mrt4, stronger effect = lower value 0.974 | S. cerevisiae deletion strains, locus YKL068W, stronger effect = lower value 0.996 | S. cerevisiae deletion strains, locus YKL085W, strain MDH1 (second series), stronger effect = lower value 0.983 | S. cerevisiae deletion strains, locus YKL085W, strain MDH1, stronger effect = lower value 0.983 | [12] 1 | S. cerevisiae deletion strains, locus YKR001C, strain vps1, stronger effect = lower value 0.994 | [13] 0.938 | S. cerevisiae deletion strains, locus YLR058C, strain SHM2, stronger effect = lower value 0.974 | S. cerevisiae deletion strains, locus YLR102C, strain apc9, stronger effect = lower value 0.993 | [14] 0.9 | S. cerevisiae deletion strains, locus YLR268W, strain sec22, stronger effect = lower value 0.986 | S. cerevisiae deletion strains, locus YLR330W, strain CHS5, stronger effect = lower value 0.981 | S. cerevisiae deletion strains, locus YLR342W, strain FKS1 (second series), stronger effect = lower value 1.01 | S. cerevisiae deletion strains, locus YLR371W, strain rom2, stronger effect = lower value 1 | S. cerevisiae deletion strains, locus YLR418C, strain cdc73, stronger effect = lower value 0.968 | S. cerevisiae deletion strains, locus YML016C, strain PPZ1, stronger effect = lower value 0.981 | S. cerevisiae deletion strains, locus YML032C, strain rad52, stronger effect = lower value 1 | S. cerevisiae deletion strains, locus YML124C, strain tub3, stronger effect = lower value 1.01 | S. cerevisiae deletion strains, locus YMR078C, strain ctf18, stronger effect = lower value 1 | S. cerevisiae deletion strains, locus YMR223W, strain ubp8, stronger effect = lower value 1.01 | [15] 0.983 | S. cerevisiae deletion strains, locus YMR307W, strain GAS1, stronger effect = lower value 1.13 | S. cerevisiae deletion strains, locus YNL067W, strain RPL9B, stronger effect = lower value 0.981 | S. cerevisiae deletion strains, locus YNL128W, strain TEP1, stronger effect = lower value 0.98 | [16] 0.991 | S. cerevisiae deletion strains, locus YNL233W, strain BNI4, stronger effect = lower value 0.994 | S. cerevisiae deletion strains, locus YNL250W, strain rad50, stronger effect = lower value 0.983 | S. cerevisiae deletion strains, locus YNL271C, strain bni1, stronger effect = lower value 1 | S. cerevisiae deletion strains, locus YNL298W, strain CLA4, stronger effect = lower value 1.01 | S. cerevisiae deletion strains, locus YNL307C, strain MCK1, stronger effect = lower value 0.997 | [17] 0.987 | S. cerevisiae deletion strains, locus YNR052C, strain pop2, stronger effect = lower value 0.953 | [18] 0.917 | S. cerevisiae deletion strains, locus YOL012C, strain htz1 0.745 | S. cerevisiae deletion strains, locus YOL147C, strain pex11, stronger effect = lower value 1.01 | S. cerevisiae deletion strains, locus YOR061W, strain CKA2, stronger effect = lower value 0.95 | S. cerevisiae deletion strains, locus YOR069W, strain VPS5, stronger effect = lower value 0.996 | S. cerevisiae deletion strains, locus YOR136W, strain idh2, stronger effect = lower value 1 | S. cerevisiae deletion strains, locus YOR144C, strain elg1, stronger effect = lower value 1 | S. cerevisiae deletion strains, locus YOR184W, strain ser1, stronger effect = lower value 1.03 | S. cerevisiae deletion strains, locus YOR316C, strain cot1, stronger effect = lower value 0.985 | [19] 0.984 | [20] 0.991 | S. cerevisiae deletion strains, locus YPR119W, strain clb2, stronger effect = lower value 1 | S. cerevisiae deletion strains, locus YPR141C, strain kar3, stronger effect = lower value 0.966 | S. cerevisiae deletion strains, locus YPR163C, strain tif3, stronger effect = lower value 1.01 | S. cerevisiae deletion strains, locus YPR167C, strain met16, stronger effect = lower value 0.988 | S. cerevisiae deletion strains, strain wtn01, stronger effect = lower value 0.987 | [21] 0.992

N#Cc1c(N)oc(-c2ccco2)c1-c1ccco1
active: [1] 0.893 | [9] 0.415 | S. cerevisiae deletion strains, locus YLR085C, strain ARP6, stronger effect = lower value 0.626 | [19] 0.789
inactive: [2] 0.975 | [3] 0.968 | [4] 0.947 | [5] 0.937 | [6] 0.947 | [7] 0.948 | [8] 0.994 | S. cerevisiae deletion strains, locus YHR087W, strain rtc3, stronger effect = lower value 0.97 | [10] 0.943 | [11] 0.949 | [12] 0.992 | [13] 0.981 | S. cerevisiae deletion strains, locus YLR058C, strain SHM2 (second series), stronger effect = lower value 0.961 | [14] 0.999 | S. cerevisiae deletion strains, locus YML094W, strain GIM5, stronger effect = lower value 0.875 | S. cerevisiae deletion strains, locus YMR219W, strain ESC1, stronger effect = lower value 0.969 | [15] 0.917 | [16] 0.987 | S. cerevisiae deletion strains, locus YNL298W, strain CLA4 (second series), stronger effect = lower value 0.888 | [17] 0.962 | S. cerevisiae deletion strains, locus YNR030W, strain Alg12, stronger effect = lower value 0.903 | [18] 0.913 | [20] 0.873 | S. cerevisiae deletion strains, locus YPR135W, strain CTF4, stronger effect = lower value 0.694 | [21] 0.984

Source: PubChem BioAssay AID1159580 (chemical genetic matrix, 2015)
